PubChem BioAssay AID1508623 (National Center for Advancing Translational Sciences (NCATS), 2021)
The campaign covered roughly 48,000 compounds. About 450 (0.94%) were called active. Where a call stands in place of a potency, no number is given. Not shown: some 19% with an inconclusive outcome. Calls come from the whole dose curve; as a rule, active = well fitted inhibition curve with a large enough effect; inconclusive = small, poorly fitted or top-dose-only effect; inactive = no such curve, though single readings can be large or run the other way. For the sample, actives were picked, then their nearest neighbours and some compounds at random.

Assay: Primary qHTS for Identification of Small Molecule Inhibitors of Huntingtin Promoter Activity; note: nearly all actives have a fitted effect of over 50% in size
Conditions: HEK293 HTT promoter firefly luciferase reporter (activity 0% = vehicle and -100% = no light), 24 h; series mostly up to 57.5 µM
From the text: Assay Provider: Russell L. Margolis M.D.
Department Neurology, Johns Hopkins University School of Medicine, Baltimore, MD
Huntington's Disease (HD) is a neurodegenerative disorder caused by a CAG repeat expansion in exon 1 of huntingtin (HTT). While there are currently no disease-modifying treatments for HD, recent efforts have focused on development of nucleotide-based therapeutics to lower HTT expression. As an alternative to siRNA or oligonucleotide methods, we hypothesized that suppression of HTT expression might be accomplished by small molecules that either (1) directly decrease HTT expression by suppressing HTT promoter activity or (2) indirectly decrease HTT expression by increasing the promoter activity of HTT-AS, the gene antisense to HTT that appears to inhibit expression of HTT.
We developed and employed a high throughput screen for modifiers of HTT and HTT-AS promoter activity using luminescent reporter HEK293 cells; of the 52,041 compounds tested, we identified 898 replicable hits. We used a rigorous stepwise approach to assess compound toxicity and the capacity of the compounds to specifically lower huntingtin protein in 5 different cell lines, including HEK293 cells, HD lymphoblastoid cells, mouse primary neurons, HD iPSCs differentiated into cortical-like neurons, and HD hESCs. We found no compounds which were able to lower huntingtin without lowering cell viability in all assays, though the potential efficacy of a few compounds at non-toxic doses could not be excluded.
SEQUENCE No. (1, 2, 3, etc.); […] (e.g., Cells, Incubation, Reagent, etc.); VALUE and DESCRIPTION.
1; Reagent; 4 uL; 2,500 Hek293 luciferase reporter cells per wells
3; Compound; 23 nL; Control inhibitor / compound library
5; Reagent; 2.5 uL; Firefly Luc reagent; Dual-Glo Luciferase Reporter Assay System (Promega)
6; Time; 10 min; room temperature incubation
7; Detection; Luminescence; FLuc
NOTES (numbers refer to sequence above)
1; High-throughput screening, measuring luminescence from a Hek293 luciferase reporter, was performed in 1,536 well white-walled tissue-culture treated plates. 2,500 cells were plated in 4 µL of Opti-MEM per well using a Multidrop Combi Reagent Dispenser (ThermoFisher).
2; Assay plates were cultured for 24 hours.
3; Control inhibitor (PTC124; final concentration of 50 uM) and compound library (at final concentrations of 460 nM - 57.5 uM) were added to the assay plate using the Kalypsis Pintool Robotic System equipped with 1536 pinheads.
4; Cells were then incubated for 24 hours at 37 degrees C prior to luminescence measurements.
5; In all cases, luminescence was measured using the Dual-Glo Luciferase Reporter Assay System (Promega) following the manufacturer's instructions.
6; Room temperature incubation.
7; Luminescence signal was obtained using the PerkinElmer ViewLux plate reader. Results were normalized to vehicle control (0% activity) and zero RLU (-100% activity).
Potency is the fitted concentration of half-maximal effect.

Row | SMILES | Potency
1 | Cc1ccc(CCNC(=O)Cn2c(-c3cccs3)cc3cc(F)ccc32)cc1 | inactive
2 | CC1CN(C(=O)N2CCC(C(=O)NCc3ccco3)CC2)c2cc(Cl)ccc2O1 (stereo not given) | inactive
3 | COc1ccc(NC(=O)c2ccco2)cc1NC(=O)COc1ccc(C)c(C)c1 | inactive
4 | Cc1ccc(-c2nn(CCC(=O)Nc3ccc(OC(F)(F)F)cc3)c(=O)c3ccccc23)cc1 | inactive
5 | COc1cccc(NC(=O)Cn2c(=O)cc(C)c3c(C)nn(-c4cccc(F)c4)c32)c1 | inactive
6 | COc1ccc(Br)cc1C1CC(=O)Nc2c1c(C)nn2-c1nc(C)cc(C)n1 (stereo not given) | inactive
7 | Cc1ccc2nc(-c3ccc(C)c(NC(=O)Cc4ccccc4)c3)oc2c1 | 12.6 µM (active)
8 | COc1ccc(Cn2ccn(Cc3cccc(OC)c3)c(=O)c2=O)cc1 | inactive
9 | CN(C(=O)CN1C(=O)CCSc2ccc(S(=O)(=O)N3CCCC3)cc21)c1ccccc1 | inactive
10 | COC(=O)c1ccccc1NC(=O)c1cnn(-c2ccc(F)cc2)c1-n1cccc1 | inactive
11 | CCOC(=O)C1CCN(C(c2ccc(F)cc2)c2sc3nc(-c4ccco4)nn3c2O)CC1 (stereo not given) | inactive
12 | CCOC(=O)c1cccc(NS(=O)(=O)c2cc(-c3cnc(C)o3)ccc2OC)c1 | inactive
13 | COc1ccccc1CNC(=O)C(=O)NCC(c1cccs1)S(=O)(=O)c1cccs1 (stereo not given) | inactive
14 | CCN1CCN(CCCNC(=O)c2cnn(-c3ccc(C)cc3C)c2C2CCN(C(=O)OC(C)(C)C)CC2)CC1 | inactive
15 | CC(=O)Nc1cccc(NC(=O)CSc2cn(CC(=O)N3CCCC3)c3ccccc23)c1 | inactive
16 | COc1cccc(-c2n[nH]c3c2C(c2cccc(O)c2)N(C)C3=O)c1 (stereo not given) | inactive
17 | CC(C)NC(=O)C1CCC(Cn2c(=O)c3sccc3n(Cc3ccc(F)cc3)c2=O)CC1 (stereo not given) | inactive
18 | CCc1ccc(NC(=O)CN2CCSc3ccc(S(=O)(=O)N4CCCC4)cc32)cc1 | 31.6 µM (active)
19 | CCC(=O)Nc1c(C(=O)N2CCN(c3ccc(F)cc3)CC2)oc2ccccc12 | inactive
20 | CCCCNC(=O)CSc1nc2cc3c(cc2c(=O)n1CCCCCC(=O)NCc1ccc2c(c1)OCO2)OCO3 | inactive
21 | CCc1ccc(NC(=O)CN2C(=O)CCSc3ccc(S(=O)(=O)N4CCCC4)cc32)cc1 | inactive
22 | CCOC(=O)c1ccccc1NC(=O)CCc1c(C)nc2c(c1C)c(=O)n(C)c(=O)n2C | inactive
23 | COc1cc(NS(=O)(=O)c2cccs2)cc(OC)c1 | inactive
24 | CCc1ccccc1NC(=O)Cn1c(=O)n(CC2CCC(C(=O)NCCc3ccccc3)CC2)c(=O)c2ccccc21 (stereo not given) | inactive
25 | CCc1nn(CC(=O)NCC(C)c2ccccc2)c(=O)c2cc3occc3n12 (stereo not given) | inactive
26 | CCCCN(CC)CCCNC(=O)c1nn(C)c2c1CS(=O)(=O)c1ccccc1-2 | inactive
27 | Cc1ccc(NC(=O)C2CCN(S(=O)(=O)c3cc(-c4noc(C)n4)ccc3C)CC2)c(C)c1 | 11.2 µM (active)
28 | CCCCC(=O)OC1=CN(Cc2ccccc2)S(=O)(=O)c2ccccc21 | inactive
29 | CCc1ccc(CN(Cc2ccco2)C(=O)COc2ccc(Cl)c(C)c2)cc1 | inactive
30 | COc1ccc(OC)c2sc(N3CCN(C(=O)C4COc5ccccc5O4)CC3)nc12 (stereo not given) | inactive
